Assay outcomes from PubChem BioAssay.
DT40 TDP1 no CPT: qHTS for Inhibitors of human tyrosyl-DNA phosphodiesterase 1 (TDP1): qHTS in cells in absence of CPT | DT40 Tdp1-/- hTDP1 cells, no CPT, ATP luminescence, 48 h | Potency, µM (doses to about 46.2 µM), without a hit: at the highest dose activity change, negative = growth inhibition, actives largely listed as inhibitors | hit rate 15% among 420,000 | AID 686978, 2013; note: potency is the fitted concentration of half-maximal effect; nearly all actives have a fitted effect of over 55% in size
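DT40 Tdp1-/-;hTDP1 cells, no CPT (DMSO vehicle only), 400 cells/well; compounds pin-transferred; ≥48 hr, 37 °C; CellTiter-Glo 30 min RT dark, luminescence read.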
TDP1 cell CPT: qHTS for Inhibitors of human tyrosyl-DNA phosphodiesterase 1 (TDP1): qHTS in cells in presence of CPT | chicken DT40 Tdp1-/-;hTDP1 cells + 20 nM CPT, ATP luminescence, 48 h | Potency, µM (titrated, usually from 46.2 µM), inactives show top-dose activity change, negative = growth inhibition, most hits filed as inhibitors | hit rate 12% among 420,000 | AID 686979, 2013; note: potency is the fitted concentration of half-maximal effect; nearly all actives have a fitted effect of over 55% in size
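Chicken DT40 Tdp1-/- cells stably complemented with human TDP1 were seeded at 400 cells/well in medium containing 20 nM camptothecin, exposed to pin-transferred compounds, and grown at 37 °C for at least 48 hr. Viability was read as ATP luminescence.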
HT1080-NT tox: qHTS for induction of synthetic lethality in tumor cells producing 2HG: qHTS for the HT-1080-NT fibrosarcoma cell line | hit rate 1.6% among 360,000 | HT-1080-NT fibrosarcoma viability, CellTiter-Glo ATP luminescence, 48 h | Potency, µM (series often up to 46.1 µM), for the others: top-dose activity, negative = less viability, hits mostly cytotoxic | AID 686970, 2013;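 note: NT is the 2HG producing partner of a matched IDH1 knockdown line; potency is the fitted concentration of half-maximal effect; 0% = DMSO-treated cells and -100% = media-only wells without cells; nearly all actives have a fitted effect of over 55% in size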
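Viability by CellTiter-Glo luminescence after 48 h compound exposure at 37C of HT-1080-NT cells (750/well, RPMI, 5% FBS). % activity scaled between DMSO wells and medium-only wells, then curve-fitted and categorized by curve class.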
HT1080 IDH1KD tx: qHTS for induction of synthetic lethality in tumor cells producing 2HG: qHTS for the HT-1080-IDH1KD cell line; HT-1080 IDH1 knockdown viability, ATP luminescence, 48 h; Potency, µM (top dose mostly 46.1 µM), for the others: top-dose activity, negative = toxicity, most hits filed as cytotoxic; hit rate 2% among 360,000;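 note: potency is the fitted concentration of half-maximal effect; 0% = DMSO wells and -100% = cell-free medium wells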
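HT-1080-IDH1KD cells (IDH1 knocked down), 750/well in RPMI with 5% FBS, treated with compound 48 h at 37 degrees C. Viability by CellTiter-Glo luminescence, normalised to DMSO and no-cell wells; concentration-response curves classed.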
IL-1B inflam inh: qHTS for Inhibitors of Inflammasome Signaling: IL-1-beta AlphaLISA Primary Screen; THP-1 LPS/ATP IL-1B secretion, AlphaLISA, 16 h; hits give low values; activity change, % at 57.5 µM; hit rate 4.7% among 360,000; AID 743279, 2014; in the data active = activity change below about -50%; inconclusive = mostly about -30% to -49%
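Secreted IL-1B measured by AlphaLISA bead assay after 16 h compound exposure of THP-1 cells; compounds (final up to 57.5 uM) added 1 h before LPS (250 ng/mL) and ATP (1.25 mM) stimulation; lower signal means less secretion.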
ELG1 DNA repair: qHTS screen for small molecules that inhibit ELG1-dependent DNA repair in human embryonic kidney (HEK293T) cells expressing luciferase-tagged ELG1 | HEK293T ELG1-luciferase reporter, luminescence, 16 h; DNA damage induced by 5-fluorouridine | Potency, µM (highest dose often 46.1 µM), inactives show top-dose activity change, negative = inhibition, actives largely listed as inhibitors | hit rate 2.3% among 330,000 | AID 504467, 2011; note: potency is the fitted concentration of half-maximal effect; nearly all actives have a fitted effect of over 55% in size
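Reporter activity after DNA damage by 5-fluorouridine is monitored. Compound-treated cells incubate 16 hr at 37 °C, then ONE-Glo is added for 30 min before luminescence reading.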
* hit, by the source's call; ? = inconclusive; . = no result shown; [ ] = remark or other dose. An excerpt weighted towards active compounds, which were near 19% of everything screened. Unless noted, calls come from the whole dose curve; as a rule, active = well fitted curve in the direction sought with a large enough effect; inconclusive = small, poorly fitted or top-dose-only effect, or another doubt; inactive = no such curve, though single readings can be large; an effect the other way counts as inactive or inconclusive. Unless noted, % is set by controls: 0 for no effect and ±100 for the full control effect.

SMILES	DT40 TDP1 no CPT	TDP1 cell CPT	HT1080-NT tox	HT1080 IDH1KD tx	IL-1B inflam inh	ELG1 DNA repair
Cc1ccc(C)c(N2CCN(CCCNC(=O)c3ccc4nc(C(C)C)oc4c3)CC2)c1	3.7µM*	7.3µM*	.	.	.	.
O=C(CSc1nc2ccccc2c(=O)n1-c1ccc(F)cc1)Nc1cc(S(=O)(=O)N2CCOCC2)ccc1Cl	?	?	10%	10%	-12	?
CC(C)CC1NC(=O)N(Cc2cc(=O)n3ccsc3n2)C1=O (stereo not given)	-16%	-1%	0%	9%	19	2%
Cc1ccc(S(=O)(=O)N(C)C)cc1-n1c(SCC(=O)Nc2ccc(F)c(F)c2F)nc2ccccc2c1=O	21µM*	15µM*	-13%	-8%	18	?
Cc1c(C(=O)Nc2nc(-c3ccc(F)cc3)ns2)oc2ccc(Br)cc12	-8%	9%	.	.	.	.
O=c1c2c3c(sc2ncn1-n1cccc1)CCCCC3	?	-15%	-7%	-3%	?	?
CCOC(=O)c1cnc2c(ccc3ccccc32)c1NCCO	21µM*	?	-22%	?	?	?
CC1(C(=O)NS(=O)(=O)c2cccc(C#N)c2)CCN1C(=O)CCC1CCCC1 (stereo not given)	-12%	3%	19%	10%	27	.
COc1ccc(NC(=O)CN2CCN(Cc3ccc(F)cc3)S2(=O)=O)cc1Cl	21µM*	?	.	.	.	.
Cc1cc(C)cc(NC(=O)CSc2nnc(COc3ccccc3Cl)o2)c1	-27%	0%	.	.	.	.
O=c1oc2ccccc2c(Nc2ccc(Cl)cc2)c1[N+](=O)[O-]	13µM*	?	?	-27%	-24	?
Cc1ccccc1OCC(=O)OCc1cc(=O)n2nc(C3CC3)sc2n1	-9%	-15%	.	.	.	.
Cc1ccc(C(=O)Nc2cccc(C(=O)OCc3cc(=O)n4c5c(sc4n3)CCCC5)c2)cc1	18µM*	?	.	.	.	.
CCCN(Cc1ccccc1)C(=S)Nc1ccc(OCC)cc1	18µM*	?	-24%	-13%	-58*	-1%
c1ccc2c(c1)CCN(c1nc3cc4c(cc3s1)OCCO4)C2	?	10µM*	?	?	-58*	?
CNNC(=S)Nc1cccc(SC)c1	-1%	19%	-6%	-2%	11	3%
CN1CCC[C@H]1CCNc1ccc2c(=O)c3ccccc3n(C)c2c1	?	?	-4%	-2%	-72*	.
COc1c(OC(C)=O)c(=O)n2c3ccccc3c3ccnc1c32	?	?	-22%	1%	11	17%
Cc1ccc(SC[C@H](C)CN2CC[C@H](O)CCC2=O)cc1	-4%	-14%	.	.	.	.
c1ccc(-c2csc(-c3nc4ccccc4[nH]3)n2)cc1	27µM*	17µM*	.	.	.	.
COc1ccc(CNC(=O)c2ccc3nc(C)c(N(C)Cc4ccc(NC(C)=O)cc4)n3c2)cc1	16µM*	13µM*	11%	6%	-7	.
CCOc1ccc(NS(=O)(=O)c2ccc(NC(=S)NC(=O)CC(C)C)cc2)cc1	?	?	?	-5%[9.24 µM]	0	?
CCc1ccc(NC(=O)N(Cc2c[nH]c3ccccc23)C2CCCCCC2)cc1	7.3µM*	21µM*	.	.	.	.
COc1ccccc1CNc1nc2cc(-c3ccsc3)sc2c(=O)n1C	?	?	-27%	?	64	.
Cc1cccc(NC(=S)NNC(=O)c2ccccc2OC(F)F)c1	29µM*	23µM*	3%	-3%	-4	-9%
SMILES	DT40 TDP1 no CPT	TDP1 cell CPT	HT1080-NT tox	HT1080 IDH1KD tx	IL-1B inflam inh	ELG1 DNA repair
COc1cccc(/C=C/C(=O)Nc2cccc(C(C)=O)c2)c1OC	?	?	5%	4%	-21	?
Nc1cccc(C(=O)Nc2ccc(N)cc2Cl)c1	0%	-6%	0%	23%	-16	?
CCn1ccc(=N)cc1	4%	-18%	7%	7%	12	5%
FC(F)(F)c1cnc2c(c1)Nc1ccccc1S2	21µM*	?	5%	6%	-16	?
Cc1ccc(C)c(CSC2=NCCN2C(=O)Cc2ccc([N+](=O)[O-])cc2)c1	18µM*	?	?	-27%	?	?
COc1cccc(/C=N/NC(=O)C(=O)N2CCCC2)c1O	16µM*	?	?	-19%	117	?
Cc1ccc(C)c(NC(=O)c2ccccc2O)c1	9.2µM*	8.2µM*	?	?	6	?
Cc1cc(S(=O)(=O)Nc2ccc(C(=O)O)cc2)c(C)c(S(=O)(=O)c2ccc(Cl)cc2)c1	0%	10%	.	.	.	.
